Bioassay records as filed in PubChem BioAssay.
WRN helicase inh: blocks human WRN helicase | Q14191 | WRN helicase unwinding, fluorescent forked duplex, kinetic | Potency, µM (top dose mostly 114 µM), usual class: inhibitors | hit rate 0.46% among 360,000 | AID 651768; note: nearly all actives have a fitted effect of over 55% in size
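Kinetic fluorescence helicase assay: unwinding of a quenched forked DNA duplex (100 nM final) with 2 mM ATP final raises red fluorescence (525/598 nm). Compounds sat 15 min at room temperature with 20 nM WRN beforehand.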
Pol iota inh: blocks human DNA polymerase iota activity. Q9UNA4. Pol iota fluorescent replication assay, 10 min. Potency, µM (top dose mostly 115 µM), hits mostly inhibitors. hit rate 1% among 390,000
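Fluorescent replication assay read twice, at 0 min and 10 min after adding 50 nM (final) substrate. Enzyme (10 nM) and compounds were first incubated 15 min at room temperature; enzyme-free buffer wells were negative controls.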
PI5P4K alpha inh: blocks human PI5P4K alpha kinase activity; PI5P4Kalpha enzyme, ADP-Glo luminescence, 60 min; stronger effect = lower value; P48426; AID 652105; hit rate 1.2% among 330,000; max response, %; active = max response of -50% or lower; inconclusive = between -30% and -50%; inactive = -30% or higher; note: value at the top dose of about 77 µM
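Luminescence from ADP-Glo served as readout of PI5P4Kalpha activity in a qHTS format. Reaction: enzyme, substrate, compound, ATP at 5 microM final, 60 min at RT.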
Pol eta inh: blocks human DNA polymerase eta activity; Potency, µM (highest dose often 114 µM), usual class: inhibitors; recombinant Pol eta, fluorescent DNA replication assay; Q9Y253; AID 588591; hit rate 1.2% among 390,000
Target sequence (Q9Y253 whole entry, looked up): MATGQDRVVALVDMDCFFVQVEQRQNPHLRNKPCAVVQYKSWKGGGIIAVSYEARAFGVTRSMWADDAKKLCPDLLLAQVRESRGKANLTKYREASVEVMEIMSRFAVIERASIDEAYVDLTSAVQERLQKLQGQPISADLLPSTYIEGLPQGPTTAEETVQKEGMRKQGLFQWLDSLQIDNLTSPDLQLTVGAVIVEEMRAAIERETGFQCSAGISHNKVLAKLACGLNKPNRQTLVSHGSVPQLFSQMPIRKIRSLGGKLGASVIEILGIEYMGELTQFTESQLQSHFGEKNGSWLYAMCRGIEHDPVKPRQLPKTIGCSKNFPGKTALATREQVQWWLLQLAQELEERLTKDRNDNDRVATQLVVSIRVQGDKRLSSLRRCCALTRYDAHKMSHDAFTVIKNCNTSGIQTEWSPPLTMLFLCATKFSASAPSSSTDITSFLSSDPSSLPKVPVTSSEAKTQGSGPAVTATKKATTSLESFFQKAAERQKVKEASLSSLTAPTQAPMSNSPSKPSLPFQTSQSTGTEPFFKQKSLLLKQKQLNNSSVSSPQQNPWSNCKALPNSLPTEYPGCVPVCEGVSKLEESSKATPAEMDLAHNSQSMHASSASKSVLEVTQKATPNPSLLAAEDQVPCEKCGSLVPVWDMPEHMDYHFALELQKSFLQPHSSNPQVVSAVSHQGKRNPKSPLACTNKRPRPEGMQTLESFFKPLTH
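Pol eta at 10 nM preincubated with compounds 15 min at room temperature; reaction started with fluorescent substrate (50 nM final) and read kinetically at 0 and 10 min.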
Pol kappa inh: blocks human DNA polymerase kappa activity; Q9UBT6; purified Pol kappa, fluorescent DNA synthesis assay, 10 min; Potency, µM (doses to about 107 µM), most hits filed as inhibitors; hit rate 0.53% among 400,000; AID 588579
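First, compounds were pin-transferred onto 10 nM Pol kappa. After 15 min at room temperature, substrate was added to 50 nM final. Fluorescence was then measured kinetically at 0 and 10 min.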
POLB inh: inhibitors of human DNA polymerase beta; P06746; Potency, µM (top dose mostly 114 µM), usual class: inhibitors; AID 485314; hit rate 1.3% among 340,000; Pol beta primer extension/strand displacement, fluorescence kinetic
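Values derive from four-parameter Hill fits of normalized kinetic data: reads at 0 and 10 min following addition of 50 nM substrate to 10 nM Pol beta preincubated 15 min with compound.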
Hits are given with their value; i = inactive; ? = inconclusive; nt = no result shown; ! = not confirmed by another sample; [ ] = another dose, or the depositor's remark. Rows were chosen to be rich in hits. Some 2.8% of all compounds tested hit in one or more screens of this group. Unless noted, calls come from the whole dose curve; as a rule, active = well fitted curve in the direction sought with a large enough effect; inconclusive = small, poorly fitted or top-dose-only effect, or another doubt; inactive = no such curve, though single readings can be large; an effect the other way counts as inactive or inconclusive.

SMILES | WRN helicase inh | Pol iota inh | PI5P4K alpha inh | Pol eta inh | Pol kappa inh | POLB inh
S=c1[nH]c2ccc(Cl)cc2s1 | i | i | -75 | i | i | i
CN(C)CCNC(=O)c1cccc2ccc(-c3ccc(-c4ccccc4)cc3)nc12 | i | i | ? | i | i | nt
Cc1ccc(-n2ncc(C(=O)NCCN3CCN(C)CC3)c2C2CCN(C(=O)OC(C)(C)C)CC2)c(C)c1 | nt | i | nt | i | i | i
O=C(NC(NC1CCS(=O)(=O)C1)C(=O)c1cccs1)c1ccccc1 (stereo unspecified) | i | i | i | i | i | i
Cc1ccc(Oc2ccc(OCC(=O)NC3CCS(=O)(=O)C3)cc2)cc1 (stereo unspecified) | i | i | i | i | i | i
O=C(CSC1=NCCS1)Nc1nc2c(s1)CCCC2 | i | i | ? | i | i | 56µM
C=CCn1c(SCC(=O)NC(=O)NCc2ccco2)nc2sc(CC)cc2c1=O | i[11.6 µM] | 45µM | -50 | 11µM | ? | 14µM
COc1ccc(OC)c(CCNC(=O)CCCn2c(=O)c3cccn3c3ccc(F)cc32)c1 | nt | i | nt | i | i | i
COc1ccc(-c2nc3ccc(NC(=O)CO)cc3c(=O)n2Cc2cccc(Cl)c2)cc1COc1ccc(NC(C)=O)cc1 | nt | i | nt | nt | i | nt
Cc1nn(-c2ccccc2)c(C)c1/C=N/NC(=O)c1cc(O)cc(O)c1 | i | i | i | i | i | i
Cc1nc2[nH]c(=S)[nH]c(=O)c2nc1C | ? | i | i | ? | i | nt
Cc1ccc2c(CC(=O)NNC(=O)c3ccccc3O)coc2c1 | i[11.6 µM] | 45µM | ? | ? | i | nt
O=C(N/N=C/c1ccc(O)c(Br)c1)c1cc2c(ccc3ccccc32)o1 | i | i | ? | i | i | i
O=c1c2ccccc2sn1-c1ccccc1F | i | nt | -106 | i | nt | nt
CCOC(=O)c1sc(N2C(=O)C(O)=C(C(=O)c3ccco3)C2c2cccc([N+](=O)[O-])c2)nc1C (stereo unspecified) | i | ? | -68 | i | i | i
O=S(=O)(Nc1cccc2cccnc12)C1CC1 | nt | i | nt | nt | i | nt
CCOC(=O)c1c2c(n(-c3ccc(OC)cc3)c1C)C(=O)C(=O)c1ccccc1-2 | i | 8.9µM | i | 3.2µM | i | nt
CCOC(=O)c1sc(=S)n(-c2ccccc2)c1N(C(C)=O)C(C)=O | ? | ? | -75 | i | i | ?
C#CCOCCOCCOCCNc1nc(N2CCN(C(=O)CCCCCCCCCCNC(=O)[C@H](CO)n3cc(CCCSC)nn3)CC2)nc(N2CCN(C(=O)CCCCCCCCCCNC(=O)[C@H](CCCN=C(N)N)n3cc(C[C@@H](C)CC)nn3)CC2)n1 | ? | ? | -79 | ? | i | nt
COC(=O)N/N=C/c1cn(CC(C)COc2ccccc2)c2ccccc12 (stereo unspecified) | i | i | i | i | i | i
COCCN1C(=O)N[C@@H](c2ccccc2)[C@H](C(=O)OC)[C@H]1C | i | i | i | i | i | nt
C=CCn1c(SCC(=O)NCCOC)nc2scc(-c3ccco3)c2c1=O | ? | ? | i | 18µM | ? | ?
Fc1ccc(Oc2ccc3nnc(C(F)(F)F)n3n2)cc1 | i | i | i | i | i | i
Cc1ccc(S(=O)(=O)Nc2cc(=O)[nH]c(SCC(=O)Nc3cccc(C)c3)n2)cc1 | i | 50µM | i | i | ? | i
COc1ccccc1CCNC(=O)c1ccc2nc[nH]c2c1 | i | i | i | ? | i | 45µM
SMILES | WRN helicase inh | Pol iota inh | PI5P4K alpha inh | Pol eta inh | Pol kappa inh | POLB inh
Cc1cccc2nc(CSCc3ccco3)cn12 | i | ? | i | 20µM | i | 40µM
Cc1nnc2ccc(-c3cccc(NC(=O)Cc4cccs4)c3)nn12 | i[11.6 µM] | 35.5µM | ? | ? | ? | 12.6µM
COc1cc(OC)c(NC(=O)c2cn(C)c(=O)c3cc(OC)c(OC)cc23)cc1Cl | nt | i | nt | 56µM | i | i
Cc1ccc(/C=[N+](\[O-])c2ccc(N(C)C)cc2)c2nsnc12 | i[11.6 µM] | 50µM | i | i | i | ?
CCOC(=O)N1CCc2c(sc(NCc3cccc(F)c3)c2C(=O)Nc2ccc(OC)cc2OC)C1 | nt | i | nt | i | i | i
NC(=S)N/N=C/c1ccccc1O | i | i | i | i | i | i
O=c1c2ccccc2sn1-c1nccs1 | 25µM | i | -81 | i | i | i
CCC(C)n1c(NC(=O)c2ccccc2)c(C#N)c2nc3ccccc3nc21 (stereo unspecified) | i | 3.2µM | i | 50µM | ? | 40µM
CN(C)c1ccc(C=c2c3ccccc3n3c2cc(-c2ccccc2)[n+]3C)cc1 | ? | ? | -51 | ? | i | nt
CCOC(=O)C(C)N1C(=O)S/C(=C/c2cc(C)n(-c3ccncc3)c2C)C1=O (stereo unspecified) | i | i | i | i | i | i
CCOc1ccc(Nc2cc(C)nc3nc(Cc4ccc(Cl)cc4)nn23)cc1 | nt | 79.4µM | nt | i | i | ?
O=C(Cc1ccc(S(=O)(=O)N2CCOCC2)s1)Nc1ccccc1Br | i | ? | ? | ? | ? | 35.5µM
COCc1cc(/C=N\NC(=O)Cc2ccc(OC)cc2)ccc1OC | i | i | i | i | i | i
COc1cccc(N2CCN(C(=O)CCS(=O)(=O)c3ccc4c(c3)oc(=O)n4C)CC2)c1 | i | 71µM | i | ? | ? | ?
Cc1cccc(Cn2c(=O)n3nc(-c4ccccc4)nc3c3ccccc32)c1 | nt | i | nt | i | i | i
COc1cc(NC(=O)C2CCN(S(=O)(=O)c3ccc4c(c3)CCCC(=O)N4)CC2)cc(OC)c1 | nt | i | nt | i | i | i
COc1ccc(C(C)=O)cc1CSCCC(=O)O | i | i | i | i | i | i
O=C(Nc1ccccc1)c1ccc(N2CCN(c3ccccc3)CC2)c(S(=O)(=O)N2CCOCC2)c1 | i | i | i | i | i | i
Cc1ccc(OCC(=O)Nc2ccc(N3CCN(C(=O)c4ccco4)CC3)cc2)cc1C | i | i | i | i | i | i
CCc1nc2ccc(C(=O)N3CCN(CC)CC3)cc2nc1CC | i | i | i | i | i | i
C=CCNC(=O)/C(=C\c1ccc(Br)cc1)NC(=O)c1ccccc1OC | i | i | i | i | i | 0.141µM
NOCc1ccccc1 | nt | nt | nt | nt | i | nt
O=C(O)CCCCn1c(SCC(=O)Nc2ccccc2C(F)(F)F)nc2ccsc2c1=O | i | i | -99 | i | i | i
N#C/C(=C/c1ccc(O)c([N+](=O)[O-])c1)C(=O)Nc1ccccc1 | i | ? | -61 | i | i | i
Oc1cc(O)cc(/C=C/c2ccc(O)c(O)c2)c1 | i[11.6 µM] | 16µM | -53 | 18µM! | 79µM | 7.9µM
N#C/C(=C\c1ccc(-c2cccc([N+](=O)[O-])c2)o1)C(=O)N1CCOCC1 | i | i | i | i | i | i
COc1ccc(CNC(=O)C(CC(C)C)NS(=O)(=O)c2ccc3c(c2)CCN3C(C)=O)cc1 (stereo unspecified) | nt | i | nt | i | i | i
CCN(CC)S(=O)(=O)c1ccc(NC(=O)CSc2nnc3c(n2)[nH]c2ccccc23)cc1 | nt | i | nt | nt | i | nt
COC(=O)n1c(=S)oc2cc(Cl)ccc21 | nt | nt | nt | nt | nt | i
CN(C)c1ccc(Cc2cc3c(O)ccc(O)c3cc(Cc3ccc(N(C)C)cc3)c2=O)cc1 | 13µM | 3.2µM | -84 | 2.2µM | 7.9µM | nt
